Records with an inconclusive call do not appear. Active and inactive are the calls of the source. Unless noted, calls follow the shape of the dose curve; as a rule, active = well fitted curve in the direction sought with a large enough effect in the repeat runs; inconclusive = weak or mixed curves; inactive = no such curve, though single readings can be large; an effect the other way counts as inactive or inconclusive.

The source of these data is PubChem BioAssay (Tox21).

Test [1] concerns the target Estrogen receptor beta (Homo sapiens) (UniProt Q92731). In words: qHTS assay to identify small molecule antagonists of the estrogen receptor beta (ER-beta) signaling pathway (AID 1259378; active = well fitted inhibition curve with a large enough effect in the signal ratio in the repeat runs, not every such curve was filed as active; the % refers to the signal ratio). The following applies: ER-beta-UAS-bla HEK293T, beta-lactamase FRET ratio, 16 h; series mostly up to 92.4 µM. The method in brief:
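Antagonist mode: compounds added to beta-lactamase reporter HEK293T ER-beta-UAS cells stimulated with E2 (1nM final), 16 hr at 37C. LiveBLAzer B/G FRET substrate, 2 hours room temperature, fluorescence read-out.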
(Quantitative high-throughput screening tests each substance at several concentrations.)

A short description of test [2]: qHTS assay to identify small molecule agonists of the androgen receptor (AR) signaling pathway in the presence of an antagonist - cell viability counter screen (AID 1259379). Also: nearly all actives have a fitted effect of over 25% in size. Also: potency is read from the fitted curve at half-maximal effect. The following applies: MDA-kb2 viability, CellTiter-Fluor, 16 h; series mostly up to 92.4 µM. A digest of the protocol: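 Cytotoxicity counter-screen run in the same wells as the nilutamide-challenged (3.0 µM final) AR agonist assay in MDA-kb2 cells. Compounds tested at 15 concentrations for 16 h, 37 °C without CO2; CellTiter-Fluor fluorescence read.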

A short description of test [3]: qHTS assay to identify small molecule agonists of the estrogen receptor beta (ER-beta) signaling pathway - cell viability counter screen (AID 1259380). Also: nearly all actives have a fitted effect of over 30% in size. Also: potency is read from the fitted curve at half-maximal effect. Particulars: ER-beta-bla HEK293T viability, CellTiter-Glo luminescence, 16 h; series mostly up to 92.4 µM. The method in brief:
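Cell viability counter screen: CellTiter-Glo luminescence (30 min, room temperature) measured in the same wells as the beta-lactamase readout, after 16 hr compound exposure at 37C of ER-beta-bla HEK293T cells in 2% charcoal-stripped FBS medium.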

Test [4] is described as follows: qHTS assay to identify small molecule antagonists of the estrogen receptor beta (ER-beta) signaling pathway - cell viability counter screen (AID 1259382).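 Also: HEK293T cells carrying ER-beta-UAS-bla reporter stimulated with estradiol; nearly all actives have a fitted effect of over 55% in size.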 The following applies: ER-beta-UAS-bla HEK293T viability, CellTiter-Glo luminescence, 16 h; series mostly up to 92.4 µM. The method in brief: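 Cytotoxicity was measured in the same wells by CellTiter-Glo luminescence after 30 min at room temperature. Cells were ER-beta-bla HEK293T in charcoal-stripped serum, given compound together with 1 nM E2 and incubated 16 h at 37C.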

Test [5] addresses Thyrotropin receptor (Homo sapiens) (UniProt P16473). In words: qHTS assay to identify small molecule antagonists of the thyroid stimulating hormone receptor (TSHR) signaling pathway (AID 1259385; calls by dose curve; also: nearly all actives have a fitted effect of over 20% in size). Particulars: TSHR-HEK293 cAMP HTRF, TSH-stimulated antagonist mode; series mostly up to 92.4 µM. A digest of the protocol: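 Antagonist mode: compound-treated TSHR-expressing HEK293 cells were stimulated with 1.5 ng/mL TSH (final) in presence of Ro20-1724 for 30 min at RT. HTRF cAMP detection after 1 h; each compound tested at 15 concentrations, triplicate.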

The nature of test [6]: qHTS assay to identify small molecule agonists or antagonists of the thyroid stimulating hormone receptor (TSHR) signaling pathway - wild type cell line counter screen (AID 1259384; calls by dose curve). The following applies: HEK293 wild type, cAMP HTRF counter-screen; series mostly up to 92.4 µM. The method in brief: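 Counter screen in untransfected Hek293: compounds (15-point titration, triplicate) plus phosphodiesterase inhibitor Ro20-1724 added after 18 h plating; 30 min RT. Intracellular cAMP via competitive d2/cryptate immunoassay, 1 h incubation.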

Test [7] concerns the target Estrogen receptor beta (Homo sapiens) (UniProt Q92731). In words: qHTS assay to identify small molecule agonists of the estrogen receptor beta (ER-beta) signaling pathway (AID 1259377; active = well fitted activation curve with a large enough effect in the signal ratio in the repeat runs, not every such curve was filed as active; the % refers to the signal ratio). The following applies: ER-beta-UAS-bla HEK293T, beta-lactamase FRET ratio, 16 h; series mostly up to 92.4 µM. The method in brief: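 Agonist mode cell assay in GripTite HEK293T cells expressing an ER-beta fusion that drives beta-lactamase from an Upstream Activator Sequence; 16 hr compound exposure at 37C, then 2 h LiveBLAzer B/G FRET substrate at room temperature, fluorescence read-out.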

Test [8] deals with Estrogen receptor (Homo sapiens) (UniProt P03372). As to the kind of experiment: qHTS assay to identify small molecule agonists of the estrogen receptor alpha (ER-alpha) signaling pathway in the presence of an antagonist (AID 1259383; calls by dose curve; also: top concentration of the series differs between compounds; nearly all actives have a fitted effect of over 15% in size). Particulars: VM7Luc4E2 cells, ERE-luciferase, +ICI-182,780, 22 h; series mostly up to 92.4 µM. A digest of the protocol: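 Agonist-mode confirmation run in the presence of 10.0nM (final) ICI-182,780 antagonist. The reporter was ERE-driven luciferase in VM7Luc4E2 cells, grown in charcoal-stripped serum. Cells were exposed to 15-concentration compound series for 22hr, then ONE-Glo luminescence was read.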
Sequence of Estrogen receptor (Homo sapiens) (P03372 whole entry, looked up): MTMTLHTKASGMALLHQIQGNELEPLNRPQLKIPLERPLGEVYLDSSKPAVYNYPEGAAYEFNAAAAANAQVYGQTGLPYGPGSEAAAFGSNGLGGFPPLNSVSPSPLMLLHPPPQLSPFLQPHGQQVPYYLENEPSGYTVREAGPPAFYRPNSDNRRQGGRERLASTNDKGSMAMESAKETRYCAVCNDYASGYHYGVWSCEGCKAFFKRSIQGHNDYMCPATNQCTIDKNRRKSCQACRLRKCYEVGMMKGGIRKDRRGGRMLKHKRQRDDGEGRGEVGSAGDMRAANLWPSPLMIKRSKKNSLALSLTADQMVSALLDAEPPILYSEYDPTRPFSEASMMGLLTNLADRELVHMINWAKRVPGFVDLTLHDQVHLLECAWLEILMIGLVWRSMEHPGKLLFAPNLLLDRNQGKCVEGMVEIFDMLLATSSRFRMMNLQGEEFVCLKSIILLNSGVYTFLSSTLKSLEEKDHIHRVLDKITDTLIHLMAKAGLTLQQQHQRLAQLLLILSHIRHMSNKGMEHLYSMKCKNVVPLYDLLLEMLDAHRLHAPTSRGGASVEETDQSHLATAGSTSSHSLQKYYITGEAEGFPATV

For test [9], the target named is Androgen receptor (Homo sapiens) (UniProt P10275). As to the kind of experiment: qHTS assay to identify small molecule agonists of the androgen receptor (AR) signaling pathway in the presence of an antagonist (AID 1259381; calls by dose curve; also: nearly all actives have a fitted effect of over 15% in size). Particulars: MDA-kb2 MMTV-luciferase, AR agonist + nilutamide, 16 h; series mostly up to 92.4 µM. The method in brief:
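Agonist-mode confirmation run against 3.0 uM final nilutamide: compounds titrated at 15 concentrations onto MDA-kb2 MMTV-luciferase reporter cells. Luminescence measured with ONE-Glo following 16 hr incubation, 37C, 0% CO2.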

Sequence of Estrogen receptor beta (Homo sapiens) (Q92731 whole entry, looked up, the tested form may be a part): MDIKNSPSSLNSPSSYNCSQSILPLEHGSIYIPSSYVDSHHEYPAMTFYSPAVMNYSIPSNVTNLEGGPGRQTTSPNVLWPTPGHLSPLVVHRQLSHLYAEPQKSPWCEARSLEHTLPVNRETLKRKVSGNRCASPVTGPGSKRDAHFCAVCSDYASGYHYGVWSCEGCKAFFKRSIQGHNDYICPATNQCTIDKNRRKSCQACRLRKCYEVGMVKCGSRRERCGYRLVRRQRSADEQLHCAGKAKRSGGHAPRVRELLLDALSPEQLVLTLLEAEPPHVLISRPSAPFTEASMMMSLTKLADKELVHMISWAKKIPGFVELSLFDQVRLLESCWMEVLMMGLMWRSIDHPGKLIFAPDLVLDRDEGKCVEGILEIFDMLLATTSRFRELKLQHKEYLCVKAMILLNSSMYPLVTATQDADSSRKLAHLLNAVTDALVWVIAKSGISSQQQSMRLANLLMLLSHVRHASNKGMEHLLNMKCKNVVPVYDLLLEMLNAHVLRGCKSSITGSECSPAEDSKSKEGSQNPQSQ
Sequence of Androgen receptor (Homo sapiens) (P10275 whole entry, looked up): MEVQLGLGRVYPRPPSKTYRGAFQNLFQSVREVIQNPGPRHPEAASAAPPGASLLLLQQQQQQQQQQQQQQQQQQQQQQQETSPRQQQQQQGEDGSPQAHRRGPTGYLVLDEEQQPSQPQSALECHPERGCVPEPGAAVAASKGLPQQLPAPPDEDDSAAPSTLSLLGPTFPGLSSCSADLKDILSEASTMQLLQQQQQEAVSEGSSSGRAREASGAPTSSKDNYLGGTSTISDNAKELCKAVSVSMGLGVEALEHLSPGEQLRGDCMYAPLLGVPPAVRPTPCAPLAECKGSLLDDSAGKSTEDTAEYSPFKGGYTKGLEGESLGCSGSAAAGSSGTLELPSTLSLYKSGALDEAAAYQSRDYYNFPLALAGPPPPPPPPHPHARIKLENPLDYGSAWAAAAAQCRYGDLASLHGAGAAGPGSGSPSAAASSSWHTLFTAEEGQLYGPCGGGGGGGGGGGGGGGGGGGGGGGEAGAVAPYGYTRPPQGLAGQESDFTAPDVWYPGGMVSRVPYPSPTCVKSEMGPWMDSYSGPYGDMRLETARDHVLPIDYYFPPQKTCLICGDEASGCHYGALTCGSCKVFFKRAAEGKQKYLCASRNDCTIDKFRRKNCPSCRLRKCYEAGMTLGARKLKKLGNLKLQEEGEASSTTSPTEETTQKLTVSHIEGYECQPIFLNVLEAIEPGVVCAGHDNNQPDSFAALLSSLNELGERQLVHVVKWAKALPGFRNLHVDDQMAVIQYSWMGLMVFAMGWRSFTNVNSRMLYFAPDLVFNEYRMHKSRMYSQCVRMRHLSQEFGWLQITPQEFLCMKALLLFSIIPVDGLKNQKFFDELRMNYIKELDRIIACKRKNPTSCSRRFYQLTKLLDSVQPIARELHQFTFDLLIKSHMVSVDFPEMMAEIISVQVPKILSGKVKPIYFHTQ
Sequence of Thyrotropin receptor (Homo sapiens) (P16473 whole entry, looked up): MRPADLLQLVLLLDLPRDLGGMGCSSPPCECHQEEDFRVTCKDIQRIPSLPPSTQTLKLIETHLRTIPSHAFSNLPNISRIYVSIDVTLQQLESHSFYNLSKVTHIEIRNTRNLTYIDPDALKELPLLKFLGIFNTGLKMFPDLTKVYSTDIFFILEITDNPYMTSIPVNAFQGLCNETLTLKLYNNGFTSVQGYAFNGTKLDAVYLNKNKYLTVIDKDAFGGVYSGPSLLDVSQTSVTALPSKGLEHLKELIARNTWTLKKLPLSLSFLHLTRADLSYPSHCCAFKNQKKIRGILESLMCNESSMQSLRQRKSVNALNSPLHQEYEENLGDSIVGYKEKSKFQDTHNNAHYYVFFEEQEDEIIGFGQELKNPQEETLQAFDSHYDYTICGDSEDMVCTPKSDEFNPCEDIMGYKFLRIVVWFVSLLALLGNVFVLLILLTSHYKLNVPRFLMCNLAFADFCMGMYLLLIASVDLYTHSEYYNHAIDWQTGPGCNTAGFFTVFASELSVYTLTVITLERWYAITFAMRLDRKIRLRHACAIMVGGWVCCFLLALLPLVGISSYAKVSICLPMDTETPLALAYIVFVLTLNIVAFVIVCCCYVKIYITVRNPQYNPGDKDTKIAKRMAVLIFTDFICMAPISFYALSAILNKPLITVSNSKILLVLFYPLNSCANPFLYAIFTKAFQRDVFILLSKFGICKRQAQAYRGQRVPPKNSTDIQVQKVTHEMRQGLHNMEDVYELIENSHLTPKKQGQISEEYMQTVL

As to `CCCCCON=O`, the Potency entry in [1], in [2], in [3], in [4] and in test [5] was “inactive” in each case.
On to `O=C(N[C@H]1N=C(c2ccccc2F)c2cccc3c2N(CC3)C1=O)c1cc2ccccc2[nH]1`, for which the Potency entry in test [1], in test [2], in [4], in test [6] and in [5] was “inactive” each time.
Take `Oc1ccc2[nH]cc(CCCCN3CC=C(c4ccccc4)CC3)c2c1`: the Potency result in [1], in test [4], in [6] and in [5] was “inactive” in each case. The Potency in test [3] is 29.8 µM (active).
`Oc1ccc([C@H]2CNCc3c2ccc(O)c3O)cc1O`: the Potency entry in test [7], in [3], in test [4] and in test [8] was “inactive” in each case.
With `CN`, the Potency entry in test [1], in test [2], in [4], in test [6] and in test [5] was “inactive” in each case.
In the case of `CN/C(=N\[N+](=O)[O-])NCc1cnc(Cl)s1`, the Potency result in test [1], in [3], in [4] and in test [8] was “inactive” throughout.
Turning to `CC(=O)[O-].CC(=O)[O-].CC(=O)[O-].[Cr+3]`, the Potency entry in [2], in [3] and in [4] was “inactive” each time.
For the molecule `N#CC(C#N)=NNc1cccc(Cl)c1`, the Potency was 1.93 µM (active) in test [2] and 15.4 µM (active) in test [3]. Further, the Potency result in test [9], in test [8], in test [6] and in [5] was “inactive” in each case.
Regarding `C[C@H]1[C@H](c2ccc(Cl)cc2)SC(=O)N1C(=O)NC1CCCCC1`, the Potency entry in test [1], in test [9], in test [4], in test [8] and in test [6] was “inactive” each time.
In the case of `COP(=O)(OC)Oc1ccc([N+](=O)[O-])cc1`, the Potency result in [1], in test [3], in test [4], in [8], in test [6] and in [5] was “inactive” throughout.
For `CCC1(CC)C(=O)N=C(O)NC1=O`, the Potency entry in [7], in test [1], in [3], in test [4] and in test [8] was “inactive” in each case.
Turning to `Clc1ccc(C(Cl)(Cl)Cl)cc1Cl`, the Potency entry in test [1], in [3], in test [4] and in test [8] was “inactive” throughout.
Turning to `COc1ccc2c3c1O[C@H]1[C@H](O)CC[C@H]4[C@@H](C2)N(C)CC[C@@]341`, the Potency entry in test [7], in test [1], in test [3], in test [4], in test [6] and in test [5] was “inactive” each time.
On to `BrCC(Br)(Br)Br`, for which the Potency result in [7], in test [1], in [3], in test [9], in [4] and in test [8] was “inactive” in each case.
